Common to all, as to assay: DAPPL (digital affinity profiling via proximity ligation, sequencing); 10 mM Tris-HCl pH 7.5, 50 mM NaCl, 1 mM DTT, 4% glycerol, room temperature, 30 min; GST-TFs on glutathione beads, 16-mer random dsDNA library, 0.1% formaldehyde crosslink after washing; high values mean tight binding
The target in assay [1] is T1, FEV (Homo sapiens, UniProt Q99581 1-238).
T1 sequence: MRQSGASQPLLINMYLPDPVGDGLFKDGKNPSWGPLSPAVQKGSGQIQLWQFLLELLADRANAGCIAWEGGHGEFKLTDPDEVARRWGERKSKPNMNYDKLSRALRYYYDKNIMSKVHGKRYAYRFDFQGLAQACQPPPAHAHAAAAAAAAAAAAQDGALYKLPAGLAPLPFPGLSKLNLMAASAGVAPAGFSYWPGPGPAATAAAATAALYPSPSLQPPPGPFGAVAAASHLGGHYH
The following applies: protein: recombinant; tags: N-terminal GST; dsDNA, one strand shown. The method in brief:
(§1)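 A tag-only sample was pooled with DNA-barcoded human transcription factors that had been expressed in yeast as GST fusions and captured on glutathione beads. The pools were incubated for 30 min at room temperature with 200 nmole of a random double-stranded 16-mer DNA library in Tris/NaCl/DTT/glycerol buffer, then washed, crosslinked with 0.1% formaldehyde, proximity-ligated (BsaI/T4 ligase, 1 h, 37 °C), PCR-amplified and sequenced on an Illumina NextSeq500. Binding signal is each hexamer's read frequency for a factor divided by its frequency for the tag-only sample.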

In assay [2] the target is ETV5 (Homo sapiens, UniProt P41161 1-510). The settings on record: protein: recombinant; tags: N-terminal GST; dsDNA, one strand shown. A digest of the protocol: as §1
ETV5, sequence (P41161 whole entry): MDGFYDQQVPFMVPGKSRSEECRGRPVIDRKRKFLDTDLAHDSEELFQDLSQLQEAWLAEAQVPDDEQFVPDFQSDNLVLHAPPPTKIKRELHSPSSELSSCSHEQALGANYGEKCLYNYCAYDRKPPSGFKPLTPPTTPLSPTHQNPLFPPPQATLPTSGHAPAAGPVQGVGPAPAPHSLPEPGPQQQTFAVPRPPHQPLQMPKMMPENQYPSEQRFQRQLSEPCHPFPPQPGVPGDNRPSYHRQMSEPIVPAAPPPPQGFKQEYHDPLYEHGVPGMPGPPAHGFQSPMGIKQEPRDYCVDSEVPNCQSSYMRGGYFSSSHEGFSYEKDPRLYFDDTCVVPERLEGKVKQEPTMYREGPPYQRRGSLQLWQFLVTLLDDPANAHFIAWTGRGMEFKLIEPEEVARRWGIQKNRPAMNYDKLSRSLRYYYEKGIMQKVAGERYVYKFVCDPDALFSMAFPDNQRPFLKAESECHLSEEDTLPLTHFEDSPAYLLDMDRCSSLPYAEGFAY
For assay [3], the target named is HSF1 (Homo sapiens, UniProt Q00613 1-529). The settings on record: protein: recombinant; tags: N-terminal GST; chain copies: 3; dsDNA, one strand shown. The method in brief: as §1
HSF1, sequence (Q00613 whole entry): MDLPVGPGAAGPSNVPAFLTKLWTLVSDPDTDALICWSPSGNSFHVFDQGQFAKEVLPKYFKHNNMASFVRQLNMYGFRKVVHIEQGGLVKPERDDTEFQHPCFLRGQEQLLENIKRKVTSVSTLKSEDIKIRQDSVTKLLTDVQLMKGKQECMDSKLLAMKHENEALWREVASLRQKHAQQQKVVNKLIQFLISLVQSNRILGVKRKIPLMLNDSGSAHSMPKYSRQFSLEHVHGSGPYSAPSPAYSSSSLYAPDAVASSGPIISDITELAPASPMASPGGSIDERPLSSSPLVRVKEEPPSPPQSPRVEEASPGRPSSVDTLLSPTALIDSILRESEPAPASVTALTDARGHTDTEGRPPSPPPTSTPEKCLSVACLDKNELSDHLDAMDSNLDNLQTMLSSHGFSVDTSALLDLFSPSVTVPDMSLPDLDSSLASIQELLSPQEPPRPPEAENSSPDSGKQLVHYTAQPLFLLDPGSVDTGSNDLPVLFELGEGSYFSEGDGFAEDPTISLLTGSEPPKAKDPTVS
The target in assay [4] is T2, SPIC (Homo sapiens, UniProt Q8N5J4 1-248).
T2 sequence: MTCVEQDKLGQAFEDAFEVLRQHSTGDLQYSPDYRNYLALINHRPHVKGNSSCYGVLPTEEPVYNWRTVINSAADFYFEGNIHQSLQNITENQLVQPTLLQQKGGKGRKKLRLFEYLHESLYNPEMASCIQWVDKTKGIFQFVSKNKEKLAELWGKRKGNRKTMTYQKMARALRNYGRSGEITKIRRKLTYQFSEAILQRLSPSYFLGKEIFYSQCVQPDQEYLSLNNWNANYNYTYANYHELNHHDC
The settings on record: protein: recombinant; tags: N-terminal GST; dsDNA, one strand shown. A digest of the protocol: as §1

In assay [5] the target is ELF4 (Homo sapiens, UniProt Q99607 1-663). The following applies: protein: recombinant; tags: N-terminal GST; dsDNA, one strand shown. A digest of the protocol: as §1
ELF4, sequence (Q99607 whole entry): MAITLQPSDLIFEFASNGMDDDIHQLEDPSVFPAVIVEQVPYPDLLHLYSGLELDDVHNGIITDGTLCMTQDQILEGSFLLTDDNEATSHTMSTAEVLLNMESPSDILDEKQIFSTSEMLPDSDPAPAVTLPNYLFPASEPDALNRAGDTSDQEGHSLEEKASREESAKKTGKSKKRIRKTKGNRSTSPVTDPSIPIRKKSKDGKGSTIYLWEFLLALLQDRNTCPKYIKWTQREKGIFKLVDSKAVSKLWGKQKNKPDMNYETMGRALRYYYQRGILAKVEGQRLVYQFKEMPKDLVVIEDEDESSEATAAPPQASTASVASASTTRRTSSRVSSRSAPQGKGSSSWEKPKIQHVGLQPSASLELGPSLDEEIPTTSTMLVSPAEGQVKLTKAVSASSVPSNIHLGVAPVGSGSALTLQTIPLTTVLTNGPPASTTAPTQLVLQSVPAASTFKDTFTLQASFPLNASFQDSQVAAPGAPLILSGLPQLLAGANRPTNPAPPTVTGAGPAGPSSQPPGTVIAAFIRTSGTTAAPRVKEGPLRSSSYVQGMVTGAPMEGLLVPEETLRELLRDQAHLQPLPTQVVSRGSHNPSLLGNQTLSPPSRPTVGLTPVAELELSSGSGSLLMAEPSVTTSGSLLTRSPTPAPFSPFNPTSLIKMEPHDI
Assay [6] deals with T3, ELK4 (Homo sapiens, UniProt P28324-2 1-405).
T3 sequence: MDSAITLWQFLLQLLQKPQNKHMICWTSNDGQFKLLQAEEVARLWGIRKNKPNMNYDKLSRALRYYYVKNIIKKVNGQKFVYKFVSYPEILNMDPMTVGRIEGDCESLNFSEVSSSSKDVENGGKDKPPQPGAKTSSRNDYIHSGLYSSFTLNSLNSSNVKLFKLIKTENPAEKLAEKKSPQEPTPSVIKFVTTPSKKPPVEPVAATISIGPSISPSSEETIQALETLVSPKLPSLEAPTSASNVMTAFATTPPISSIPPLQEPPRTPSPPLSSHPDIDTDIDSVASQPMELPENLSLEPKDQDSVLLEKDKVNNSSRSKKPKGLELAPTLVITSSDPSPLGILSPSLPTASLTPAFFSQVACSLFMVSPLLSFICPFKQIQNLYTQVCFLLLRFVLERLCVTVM
The following applies: protein: recombinant; tags: N-terminal GST; dsDNA, one strand shown. A digest of the protocol:
as §1

Assay [7] has as its target T4, ETV2 (Homo sapiens, UniProt O00321 1-342).
T4 sequence: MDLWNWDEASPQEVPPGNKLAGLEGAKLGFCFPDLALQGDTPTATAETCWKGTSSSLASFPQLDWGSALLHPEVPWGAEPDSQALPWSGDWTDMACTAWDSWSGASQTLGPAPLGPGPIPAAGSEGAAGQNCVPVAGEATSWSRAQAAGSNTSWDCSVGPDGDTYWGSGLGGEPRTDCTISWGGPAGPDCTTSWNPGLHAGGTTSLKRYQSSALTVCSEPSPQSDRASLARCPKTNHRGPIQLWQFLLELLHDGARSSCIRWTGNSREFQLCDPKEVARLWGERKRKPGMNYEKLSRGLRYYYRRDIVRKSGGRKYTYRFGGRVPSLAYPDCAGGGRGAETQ
The following applies: protein: recombinant; tags: N-terminal GST; dsDNA, one strand shown. The method in brief: as §1

Assay [8] has as its target T5, ELF3 (Homo sapiens, UniProt P78545 1-371).
T5 sequence: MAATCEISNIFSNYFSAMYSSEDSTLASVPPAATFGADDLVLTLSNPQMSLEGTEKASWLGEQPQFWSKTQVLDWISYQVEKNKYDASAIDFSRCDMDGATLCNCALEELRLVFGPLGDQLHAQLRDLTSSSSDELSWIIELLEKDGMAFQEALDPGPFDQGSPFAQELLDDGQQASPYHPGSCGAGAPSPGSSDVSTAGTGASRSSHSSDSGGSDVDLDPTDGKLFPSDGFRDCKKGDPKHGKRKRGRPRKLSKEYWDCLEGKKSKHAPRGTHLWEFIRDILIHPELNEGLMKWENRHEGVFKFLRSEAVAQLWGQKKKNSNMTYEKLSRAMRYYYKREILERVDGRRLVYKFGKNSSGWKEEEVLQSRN
The following applies: protein: recombinant; tags: N-terminal GST; dsDNA, one strand shown. A digest of the protocol: as §1

For assay [9], the target named is CRX (Homo sapiens, UniProt O43186 1-299). The settings on record: protein: recombinant; tags: N-terminal GST; dsDNA, one strand shown. A digest of the protocol:
as §1

The target in assay [10] is ETV1 (Homo sapiens, UniProt P50549 1-477). The settings on record: protein: recombinant; tags: N-terminal GST; dsDNA, one strand shown. The method in brief:
as §1

Assay [11] deals with T6, ERF (Homo sapiens, UniProt P50548 1-548).
T6 sequence: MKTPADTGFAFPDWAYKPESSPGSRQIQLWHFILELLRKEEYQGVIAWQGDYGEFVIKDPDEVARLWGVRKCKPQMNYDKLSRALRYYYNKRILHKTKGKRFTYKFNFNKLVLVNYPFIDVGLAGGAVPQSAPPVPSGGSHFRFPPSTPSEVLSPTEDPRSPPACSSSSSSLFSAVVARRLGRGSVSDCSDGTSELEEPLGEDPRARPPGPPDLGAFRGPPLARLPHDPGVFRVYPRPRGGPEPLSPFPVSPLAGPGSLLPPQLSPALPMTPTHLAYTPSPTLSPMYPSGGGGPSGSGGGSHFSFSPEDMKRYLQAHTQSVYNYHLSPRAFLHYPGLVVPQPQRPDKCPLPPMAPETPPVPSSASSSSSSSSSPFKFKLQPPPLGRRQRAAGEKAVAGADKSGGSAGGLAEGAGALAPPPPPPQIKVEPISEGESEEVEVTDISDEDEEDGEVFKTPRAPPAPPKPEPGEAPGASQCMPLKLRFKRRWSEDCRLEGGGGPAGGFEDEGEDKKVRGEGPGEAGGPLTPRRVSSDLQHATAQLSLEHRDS
The settings on record: protein: recombinant; tags: N-terminal GST; dsDNA, one strand shown. The method in brief:
as §1

Assay [12] has as its target T7, ETV3L (Homo sapiens, UniProt Q6ZN32 1-361).
T7 sequence: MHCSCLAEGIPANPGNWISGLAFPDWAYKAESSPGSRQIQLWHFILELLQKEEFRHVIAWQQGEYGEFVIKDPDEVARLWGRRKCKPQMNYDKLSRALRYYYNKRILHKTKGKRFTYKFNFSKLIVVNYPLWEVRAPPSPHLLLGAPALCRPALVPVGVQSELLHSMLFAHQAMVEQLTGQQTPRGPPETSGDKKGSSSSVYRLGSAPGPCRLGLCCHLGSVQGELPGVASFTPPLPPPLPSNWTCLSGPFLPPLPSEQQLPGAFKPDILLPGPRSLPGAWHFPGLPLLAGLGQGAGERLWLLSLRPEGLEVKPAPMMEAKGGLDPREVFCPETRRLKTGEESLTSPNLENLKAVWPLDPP
The settings on record: protein: recombinant; tags: N-terminal GST; dsDNA, one strand shown. The method in brief: as §1

Assay [13] deals with T8, ETS2 (Homo sapiens, UniProt P15036 1-469).
T8 sequence: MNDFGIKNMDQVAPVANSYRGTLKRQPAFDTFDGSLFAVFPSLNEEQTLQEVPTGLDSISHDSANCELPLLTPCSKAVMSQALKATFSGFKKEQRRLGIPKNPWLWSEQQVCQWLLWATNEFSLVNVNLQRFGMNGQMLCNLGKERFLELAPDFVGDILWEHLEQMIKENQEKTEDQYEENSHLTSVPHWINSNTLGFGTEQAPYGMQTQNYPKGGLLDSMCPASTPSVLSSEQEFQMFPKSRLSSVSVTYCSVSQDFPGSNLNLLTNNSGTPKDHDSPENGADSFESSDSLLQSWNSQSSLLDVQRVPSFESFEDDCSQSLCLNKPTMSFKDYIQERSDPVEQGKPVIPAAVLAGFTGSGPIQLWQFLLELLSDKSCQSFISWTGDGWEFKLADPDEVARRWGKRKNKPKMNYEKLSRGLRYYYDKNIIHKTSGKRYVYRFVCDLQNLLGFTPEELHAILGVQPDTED
The settings on record: protein: recombinant; tags: N-terminal GST; dsDNA, one strand shown. The method in brief:
as §1

The target in assay [14] is T9, SPDEF (Homo sapiens, UniProt O95238 1-335).
T9 sequence: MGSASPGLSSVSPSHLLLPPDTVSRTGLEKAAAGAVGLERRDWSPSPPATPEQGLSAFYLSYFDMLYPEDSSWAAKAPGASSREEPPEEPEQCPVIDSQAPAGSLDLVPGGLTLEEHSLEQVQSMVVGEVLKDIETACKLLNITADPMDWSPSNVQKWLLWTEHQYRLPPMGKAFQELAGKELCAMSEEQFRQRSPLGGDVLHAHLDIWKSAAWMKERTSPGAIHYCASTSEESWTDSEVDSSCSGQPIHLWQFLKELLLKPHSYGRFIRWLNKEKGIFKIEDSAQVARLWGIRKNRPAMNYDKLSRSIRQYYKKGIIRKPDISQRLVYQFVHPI
The settings on record: protein: recombinant; tags: N-terminal GST; dsDNA, one strand shown. A digest of the protocol: as §1

The target of assay [15] is T10, ETV7 (Homo sapiens, UniProt Q9Y603 1-341).
T10 sequence: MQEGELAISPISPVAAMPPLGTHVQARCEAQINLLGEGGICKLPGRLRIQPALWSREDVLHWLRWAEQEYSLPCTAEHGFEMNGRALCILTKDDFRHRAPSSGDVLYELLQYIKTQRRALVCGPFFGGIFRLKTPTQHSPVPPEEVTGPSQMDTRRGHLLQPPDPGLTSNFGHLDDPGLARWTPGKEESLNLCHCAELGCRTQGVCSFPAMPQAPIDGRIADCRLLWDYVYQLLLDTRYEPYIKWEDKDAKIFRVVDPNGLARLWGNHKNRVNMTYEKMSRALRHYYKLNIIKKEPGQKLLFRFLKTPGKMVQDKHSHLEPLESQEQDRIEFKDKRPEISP
The settings on record: protein: recombinant; tags: N-terminal GST; dsDNA, one strand shown. A digest of the protocol:
as §1

For assay [16], the target named is T11, ELF5 (Homo sapiens, UniProt Q9UKW6-2 1-255).
T11 sequence: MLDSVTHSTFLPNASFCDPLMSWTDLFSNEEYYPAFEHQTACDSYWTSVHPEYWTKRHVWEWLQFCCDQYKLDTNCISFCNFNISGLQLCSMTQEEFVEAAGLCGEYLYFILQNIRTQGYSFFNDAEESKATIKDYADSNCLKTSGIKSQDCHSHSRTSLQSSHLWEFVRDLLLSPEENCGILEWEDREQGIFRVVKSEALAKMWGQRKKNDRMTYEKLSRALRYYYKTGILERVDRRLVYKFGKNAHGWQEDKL
The settings on record: protein: recombinant; tags: N-terminal GST; dsDNA, one strand shown. A digest of the protocol:
as §1

The target of assay [17] is T12, ETV3 (Homo sapiens, UniProt P41162-2 1-143).
T12 sequence: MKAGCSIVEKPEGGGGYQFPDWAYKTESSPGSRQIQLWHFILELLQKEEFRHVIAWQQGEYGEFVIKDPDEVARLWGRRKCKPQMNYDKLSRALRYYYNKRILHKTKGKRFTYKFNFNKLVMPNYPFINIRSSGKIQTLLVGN
The following applies: protein: recombinant; tags: N-terminal GST; dsDNA, one strand shown. The method in brief:
as §1

In assay [18] the target is ETV6 (Homo sapiens, UniProt P41212 1-452). The settings on record: protein: recombinant; tags: N-terminal GST; dsDNA, one strand shown. The method in brief:
as §1

This is an account of results in publication PMC7862700, “An all-to-all approach to the identification of sequence-specific readers for epigenetic DNA modifications on cytosine”.

ETV1, sequence (P50549 whole entry): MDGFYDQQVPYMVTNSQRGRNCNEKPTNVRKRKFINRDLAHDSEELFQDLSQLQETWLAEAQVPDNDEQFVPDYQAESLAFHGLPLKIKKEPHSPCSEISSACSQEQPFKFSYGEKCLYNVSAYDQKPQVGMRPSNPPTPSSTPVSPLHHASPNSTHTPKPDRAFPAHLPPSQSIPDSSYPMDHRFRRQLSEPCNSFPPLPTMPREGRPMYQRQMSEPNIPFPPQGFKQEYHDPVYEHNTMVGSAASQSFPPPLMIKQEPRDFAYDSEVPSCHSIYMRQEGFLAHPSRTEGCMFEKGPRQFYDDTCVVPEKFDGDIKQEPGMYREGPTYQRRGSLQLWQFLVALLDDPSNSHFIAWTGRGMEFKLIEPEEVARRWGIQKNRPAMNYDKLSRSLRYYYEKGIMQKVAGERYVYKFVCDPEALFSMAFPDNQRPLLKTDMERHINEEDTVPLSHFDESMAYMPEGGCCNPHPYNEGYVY
ETV6, sequence (P41212 whole entry): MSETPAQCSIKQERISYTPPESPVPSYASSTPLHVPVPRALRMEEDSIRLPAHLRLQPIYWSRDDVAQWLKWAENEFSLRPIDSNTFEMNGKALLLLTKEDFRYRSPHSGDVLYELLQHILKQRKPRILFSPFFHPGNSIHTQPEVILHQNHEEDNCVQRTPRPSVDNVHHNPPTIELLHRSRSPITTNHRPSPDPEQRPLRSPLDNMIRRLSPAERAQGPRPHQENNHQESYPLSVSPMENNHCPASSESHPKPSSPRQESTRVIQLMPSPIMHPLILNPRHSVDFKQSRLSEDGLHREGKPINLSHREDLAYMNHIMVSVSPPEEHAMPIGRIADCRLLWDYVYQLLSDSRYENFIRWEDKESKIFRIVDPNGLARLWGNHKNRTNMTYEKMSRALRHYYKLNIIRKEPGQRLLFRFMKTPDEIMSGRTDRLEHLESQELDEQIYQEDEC
CRX, sequence (O43186 whole entry): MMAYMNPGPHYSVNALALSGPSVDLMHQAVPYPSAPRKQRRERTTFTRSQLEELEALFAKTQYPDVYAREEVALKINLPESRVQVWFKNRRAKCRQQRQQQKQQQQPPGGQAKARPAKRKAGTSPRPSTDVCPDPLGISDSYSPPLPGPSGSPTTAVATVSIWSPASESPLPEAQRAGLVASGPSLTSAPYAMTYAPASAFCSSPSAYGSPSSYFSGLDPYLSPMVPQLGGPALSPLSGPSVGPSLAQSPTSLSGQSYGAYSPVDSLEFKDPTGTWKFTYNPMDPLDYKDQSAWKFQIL

Consider CTGAAA, for which the binding signal in assay [1] is 1.25 fold enrichment (6-mer frequency, TF over GST control); in assay [2] it was 1.22 fold enrichment (6-mer frequency, TF over GST control); in [3], 1.16 fold enrichment (6-mer frequency, TF over GST control); in assay [4] it was 1.35 fold enrichment (6-mer frequency, TF over GST control); in [5], 1.13 fold enrichment (6-mer frequency, TF over GST control); in assay [6] it was 1.19 fold enrichment (6-mer frequency, TF over GST control). The binding signal in [7] was 1.15 fold enrichment (6-mer frequency, TF over GST control); in assay [8], 1.28 fold enrichment (6-mer frequency, TF over GST control); in assay [9], 1 fold enrichment (6-mer frequency, TF over GST control); in assay [10] it was 1.1 fold enrichment (6-mer frequency, TF over GST control); in [11], 1.09 fold enrichment (6-mer frequency, TF over GST control); in assay [12] it was 1.1 fold enrichment (6-mer frequency, TF over GST control). The binding signal in [13] was 1.19 fold enrichment (6-mer frequency, TF over GST control); in [14] it was 1.16 fold enrichment (6-mer frequency, TF over GST control); in assay [15], 1.12 fold enrichment (6-mer frequency, TF over GST control); in [16] it was 1.09 fold enrichment (6-mer frequency, TF over GST control); in assay [17], 1.17 fold enrichment (6-mer frequency, TF over GST control); in [18], 1.16 fold enrichment (6-mer frequency, TF over GST control).
